Bioassay records as filed in PubChem.
PGC1a acetyl inh: inhibitors of PGC1a acetylation signal, primary screen, cell-based, U2OS, AlphaScreen, inhibitor mode. inhibition, % at 15.6 µM. 0.17% of 350,000 active. AlphaScreen anti-acetyl-lysine; with virally co-expressed GCN5 acetyltransferase;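 active = every replicate shows inhibition of at least 40%; inconclusive = mean inhibition at least 40% but some replicate below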
DENV2 CPE rescue: inhibitors of DENV2 cytopathic effect, primary screen, cell-based, plate reader, single concentration. DENV2-infected cells, cytopathic effect rescue. CPE inhibition, % at 9.99 µM. 1.7% of 350,000 active. AID 651640, 2012; in the data active = CPE inhibition above about 20%, passing the limit was not always enough; inconclusive = no clear call, values can overlap the other calls; tested in BHK-21 cells
INS-1E GSIS act: GLuc luminescence reporter in INS-1E cells, primary screen for activators of glucose-dependent secretion of insulin | INS-1E GLuc reporter insulin secretion, 2-3 h | activation, % at 16.6 µM | 0.61% of 370,000 active;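 active = lowest replicate activation of at least 40%, so every replicate reaches that level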
ERAP1 inh: human ERAP1 aminopeptidase inhibitors, primary screen, biochemical, single point, plate reader. recombinant ERAP1, Leu-AMC fluorescence, 60 min. 0.15% of 340,000 active. inhibition, % at 10.7 µM;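 active = mean replicate inhibition of at least 30%, or all replicates individually reaching that 30% level; inactive = mean below 30% and not every replicate reaching it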
Target sequence (Q9NZ08 whole entry, looked up): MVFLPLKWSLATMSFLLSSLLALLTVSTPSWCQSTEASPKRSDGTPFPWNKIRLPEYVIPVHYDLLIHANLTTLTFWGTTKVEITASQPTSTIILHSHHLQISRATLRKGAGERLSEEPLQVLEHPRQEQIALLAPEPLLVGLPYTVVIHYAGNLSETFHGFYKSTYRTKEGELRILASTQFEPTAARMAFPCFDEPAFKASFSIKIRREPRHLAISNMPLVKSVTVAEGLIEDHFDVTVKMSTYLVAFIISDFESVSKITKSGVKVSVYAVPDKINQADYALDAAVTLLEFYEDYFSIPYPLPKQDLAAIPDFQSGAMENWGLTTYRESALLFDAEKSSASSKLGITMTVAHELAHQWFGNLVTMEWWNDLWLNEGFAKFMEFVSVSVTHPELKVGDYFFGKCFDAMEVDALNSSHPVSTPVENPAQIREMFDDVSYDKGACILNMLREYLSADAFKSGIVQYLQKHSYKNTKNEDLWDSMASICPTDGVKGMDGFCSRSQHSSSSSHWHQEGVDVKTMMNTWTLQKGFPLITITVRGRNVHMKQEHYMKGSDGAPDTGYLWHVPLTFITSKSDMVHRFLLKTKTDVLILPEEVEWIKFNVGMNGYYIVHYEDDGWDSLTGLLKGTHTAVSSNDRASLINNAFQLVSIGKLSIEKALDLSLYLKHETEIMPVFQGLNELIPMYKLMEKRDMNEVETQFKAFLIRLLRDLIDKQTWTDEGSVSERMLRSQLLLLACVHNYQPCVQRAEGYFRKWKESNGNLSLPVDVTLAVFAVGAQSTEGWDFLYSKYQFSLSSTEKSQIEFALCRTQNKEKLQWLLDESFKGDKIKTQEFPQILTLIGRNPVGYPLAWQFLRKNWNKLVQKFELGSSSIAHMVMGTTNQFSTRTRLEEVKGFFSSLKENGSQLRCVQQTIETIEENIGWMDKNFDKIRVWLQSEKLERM
Ecoli rRNA inh: reduced GFP signal of wild-type E. coli, primary screen, bacterial rRNA inhibitor project, GFP/RFP fluorescence, OD600, single point | E. coli WT GFP vs humanized-ribosome RFP mutants, 24 h; stronger effect = lower value; DMSO median 0, no signal -100 | GFP signal change (wild-type ribosome), % (concentration not given with the values) | 1.6% of 350,000 active | AID 720706, 2013;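 active = significant combined selectivity score with lowered wild-type GFP, culture density cut under 30%, mutant RFP and density less affected; inactive = any of these conditions unmet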
CaV13 ICDI inh: Disruptors of the CACNA1D IQ motif to Ca2+-dependent inactivation inhibitor domain association, primary screening, Förster resonance energy transfer in intact living … | HEK cells, CFP/YFP FRET ICDI-IQ, plate reader, 10 min; percent FRET-ratio fall versus neutral wells | inhibition, % at 12.3 µM | 0.098% of 340,000 active;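 active = mean replicate inhibition of at least 30% and at least 1% of replicates passing that level; inconclusive = only one of the two criteria is met; inactive = neither criterion is met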
Each line names hits and unclear results; the compound was inactive in the other large screens; ! = repeats disagree. Compounds with a hit are over-represented: about 3.2% of the library has one in this group of screens.

Cc1ccc(S(=O)(=O)NC(=O)C2(C)CCN2C(=O)Cc2ccc(-c3ccccc3)cc2)cc1 (stereo not drawn)	Ecoli rRNA inh -34
C[C@@H]1CCCCO[C@@H](CN(C)CC2CCCCC2)[C@H](C)CN([C@@H](C)CO)C(=O)c2cc(NC(=O)Nc3ccc(F)cc3)ccc2O1	DENV2 CPE rescue 29 (no result: CaV13 ICDI inh)
C=CC[C@@H](CC(=O)N[C@@H](CO)Cc1ccccc1)C(=O)N[C@H](COC(=O)[C@@H](CC=C)Cc1ccc(F)cc1)C(C)(C)C	none (no result: PGC1a acetyl inh, INS-1E GSIS act)
O=C(NCc1ccccc1)c1ccc([N+](=O)[O-])cc1	none (no result: PGC1a acetyl inh)
CCOC(=O)C1CN(S(=O)(=O)c2ccccc2)c2cc(S(=O)(=O)CC)ccc2O1 (stereo not drawn)	PGC1a acetyl inh 50 (no result: DENV2 CPE rescue, INS-1E GSIS act, ERAP1 inh, Ecoli rRNA inh)
O=C(N/N=C/c1ccccn1)c1ccccc1	Ecoli rRNA inh -25.5 (no result: PGC1a acetyl inh)
O=C(CCN1CCCCC1)N[C@H]1CC[C@@H](CCn2cc(-c3ccc(F)cc3)nn2)O[C@@H]1CO	none (no result: CaV13 ICDI inh)
COc1ccc(-c2[nH]ncc2CN2CCCC(C(=O)c3ccc(OC)cc3OC)C2)cc1 (stereo not drawn)	none (no result: PGC1a acetyl inh, DENV2 CPE rescue)
O=C(Nc1ccccc1F)N1CCCCN2[C@H](CO)[C@@H](c3ccc(-c4cccnc4)cc3)[C@@H]2C1	none (no result: CaV13 ICDI inh)
CCC[N+]1(CC#CC2(O)CCCCC2)CCOCC1	ERAP1 inh 85 (no result: PGC1a acetyl inh)
C[C@@H]1CN([C@@H](C)CO)C(=O)Cc2cc(NS(C)(=O)=O)ccc2O[C@H]1CN(C)Cc1ccc(C(F)(F)F)cc1	DENV2 CPE rescue 20.0 (no result: CaV13 ICDI inh)
C(=C\c1ccccc1)/CN1CCN(Cc2ccc3c(c2)OCO3)CC1	none
COc1ccc(Cn2c(-c3ccc(Br)cc3)c[n+]3ccccc23)cc1	Ecoli rRNA inh -30 (no result: PGC1a acetyl inh)
C[C@H](NC(=O)[C@H]1[C@H](CO)[C@H]2Cn3c(cccc3=O)[C@@H]1N2Cc1cccnc1)c1ccccc1	DENV2 CPE rescue 81 (no result: PGC1a acetyl inh, CaV13 ICDI inh)
Oc1ccccc1/C=N/NC(=S)NC1CC2C=CC1C2 (stereo not drawn)	Ecoli rRNA inh -39
CO[C@@H]1CN(C)C(=O)c2ccc(NC(=O)c3cnccn3)cc2OC[C@H](C)N(C)C[C@@H]1C	none (no result: DENV2 CPE rescue, ERAP1 inh, CaV13 ICDI inh)
COCC(=O)Nc1ccc2c(c1)[C@H]1C[C@H](CC(=O)OC)O[C@H](CO)[C@H]1O2	none (no result: ERAP1 inh, CaV13 ICDI inh)
O=C(Nc1cc([N+](=O)[O-])ccc1N1CCCC1)c1ccccc1	Ecoli rRNA inh -26.4
C[C@@H]1CN([C@H](C)CO)C(=O)c2cc(C#CC3CCCCC3)cnc2O[C@H]1CN(C)C(=O)C1CCCCC1	none (no result: CaV13 ICDI inh)
COc1ccc(-c2onc(C)c2-c2ccc(C(=O)OC(C)C)o2)c(O)c1	PGC1a acetyl inh 74 (no result: DENV2 CPE rescue, INS-1E GSIS act, ERAP1 inh, Ecoli rRNA inh, CaV13 ICDI inh)
C#CCN(Cc1ccco1)C(=O)c1nnc2c3ccccc3n(S(=O)(=O)c3ccc(C)cc3)c2n1	DENV2 CPE rescue 24.5 (no result: PGC1a acetyl inh, INS-1E GSIS act)
Nc1ncc([N+](=O)[O-])c(N2CCCCCC2)n1	PGC1a acetyl inh 53
Cc1ccc(S(=O)(=O)N2CCCCC2)cc1C(=O)N1CCCC1	none (no result: PGC1a acetyl inh)
Cc1noc(C)c1NC(=O)Nc1ccc2c(c1)CC(=O)N([C@@H](C)CO)C[C@H](C)[C@H](CN(C)C(=O)Nc1c(C)noc1C)O2	none (no result: CaV13 ICDI inh)
COc1ccc(CN(C)C[C@@H]2Oc3ccc(NC(=O)Nc4cccc5ccccc45)cc3CC(=O)N([C@H](C)CO)C[C@@H]2C)cc1	none (no result: CaV13 ICDI inh)
COc1ccc(-c2ccc([C@H]3[C@H](CO)N4C(=O)CNC[C@@H]34)cc2)cc1	none (no result: CaV13 ICDI inh)
C/C=C/c1ccc([C@H]2[C@@H](CNC(=O)c3ccccn3)N(C(=O)CC)[C@H]2CO)cc1	none (no result: CaV13 ICDI inh)
C[C@@H]1CN([C@H](C)CO)C(=O)c2cc(NC(=O)Nc3ccc(C(F)(F)F)cc3)ccc2O[C@@H]1CN(C)Cc1ccncc1	DENV2 CPE rescue 56.7 (no result: CaV13 ICDI inh)
N#Cc1ccc(-c2ccc(C3[C@@H]4CN(Cc5ccccc5F)C[C@H]3N4)cc2)cc1 (stereo partly drawn)	none (no result: CaV13 ICDI inh)
CC(C)NC(=O)N1CCCCN2[C@@H](CO)[C@@H](c3ccc(C#CC4CC4)cc3)[C@@H]2C1	DENV2 CPE rescue 40 (no result: CaV13 ICDI inh)
O=C1[C@H]2[C@@H](c3ccc(F)cc3)N3C(=O)N(c4cccc(F)c4)C(=O)[C@@]3(Cc3ccc(Cl)cc3)[C@H]2C(=O)N1C1CCCCC1	DENV2 CPE rescue 24 (no result: ERAP1 inh)
